Most compounds without a hit are left out; they make up all but 13% or so of the library.
USP10 block: human USP10 deubiquitinase inhibition; Q14694; inhibition, % at 20 µM; 47,000 compounds, 1.1% hits; purified USP10, Ub-rhodamine fluorescence, 60 min; AID 1645856
USP7 block: blocks human USP7 ubiquitin-rhodamine cleavage | Q93009 | purified USP7, Ub-rhodamine cleavage fluorescence | inhibition, % at 20 µM | 47,000 compounds, 0.3% hits | AID 1645854
USP17 inh: inhibitors of human USP17 deubiquitinase; A8MUK1; purified USP17, Ub-rhodamine cleavage fluorescence, 3 h; inhibition, % at 50 µM; 47,000 compounds, 6.5% hits
USP28 block: inhibitors of human USP28 deubiquitinase; 47,000 compounds, 3% hits; AID 1645857; inhibition, % at 25 µM; purified USP28, Ub-rhodamine cleavage fluorescence, 30 min
USP8 inh: human USP8 deubiquitinase inhibition. inhibition, % at 20 µM. 47,000 compounds, 4.2% hits. P40818. AID 1645853. purified USP8, Ub-rhodamine cleavage fluorescence, 30 min
USP30 inh: inhibitors of human USP30 deubiquitinase. purified USP30, Ub-rhodamine cleavage fluorescence. inhibition, % at 25 µM. 47,000 compounds, 5.3% hits. AID 1645860
Starred values were filed as active, the others as inactive; / = not tested or not shown. Rule as the data show it: active = inhibition above about 30%; inactive = the rest.

SMILES	USP10 block	USP7 block	USP17 inh	USP28 block	USP8 inh	USP30 inh
Cc1ccc(NC(=O)CCc2nc3c(C)nn(-c4ccccc4)c3n(C)c2=O)cc1C	14	5	27	5	1	7
CC(Nc1ncnc2cc(-c3ccc(Cl)cc3)sc12)c1ccccn1 (centres undefined)	14	5	-19	7	57*	0
COc1ccc(-c2ccnc(-c3ccc(OCc4cccc(F)c4)cc3)n2)cc1	0	8	56*	12	19	41*
O=C(NCc1noc(-c2ccc(F)cc2)n1)c1coc(C2CC2)n1	1	9	9	7	2	6
O=C(Cn1ccc2ccn(Cc3cccnc3)c2c1=O)NC1CCCC1	-1	0	-2	2	1	0
Cn1nc(C(=O)N2CCN(c3ccccn3)CC2)c2c1-c1ccsc1CC2	1	-19	0	2	1	-4
CC(C)C(=O)O[C@H]1[C@H](C)C(=O)O[C@@H](C)[C@@H](NC(=O)c2cccc(NC=O)c2O)C(=O)O[C@@H]1C	-2	-8	45*	18	-31	35*
Cc1ccc(S(=O)(=O)Nc2ccccc2C(C)(C)C)cc1C(=O)O	6	-2	-13	4	1	-69
CCC(=O)Nc1nc2cc(NC(=O)Nc3ccccc3Cl)ccc2s1	24	13	0	3	33*	14
O=C(CCc1ccccc1)N1CCN(c2nc3c(F)cc(F)cc3s2)CC1	5	-12	16	19	18	35*
CCC1Oc2ccccc2C(=O)N(Cc2ccccc2Cl)C1=O (centres undefined)	4	-10	15	17	22	24
CCn1cc(S(=O)(=O)NCc2ccccc2F)c2cccnc21	0	3	13	12	23	-39
COc1cc(NC(=O)CSc2cc(=O)n(C)c3cc(Cl)ccc23)cc(OC)c1OC	-9	1	-15	-3	-23	-2
O=C(Cn1cc(C(=O)c2ccccc2)c(=O)c2cc(F)ccc21)Nc1ccc2c(c1)OCCO2	27	10	-34	-32	-139	-103
Cc1sc2nc(C3CC3)n(C3CCN(C(=O)C4CC4)CC3)c(=O)c2c1C	12	4	23	13	14	33*
CC(NC(=O)c1ccccc1)c1nc2ccccc2n1CC(=O)Nc1ccc(F)cc1 (centres undefined)	20	7	39*	8	66*	17
O=C(NCc1nnc(SCC(=O)N2CCN(c3ccccc3)CC2)o1)c1ccccc1F	-4	-1	2	-11	2	-18
O=C(NCc1ccncc1)C1CCN(c2cnc(N3CCCCCC3)nc2)CC1	-7	-8	-17	11	-10	-67
COc1cc(NC(=O)c2cccnc2)ccc1NC(=O)c1cc2ccccc2o1	-3	4	39*	-19	-1	-54
Cc1ccc2c(c1)c(=O)c(C(=O)c1ccccc1)cn2CC(=O)Nc1ccccc1	27	30	59*	-29	89*	-44
Cc1cccc(C)c1NC(=O)CSc1ncnc2c1cnn2-c1ccc(Cl)cc1	0	2	0	-2	3	-14
Cc1sc(NC(=O)c2cccnc2)nc1-c1ccc2c(c1)NC(=O)CO2	3	4	13	5	31*	24
COc1ccc(S(=O)(=O)N2CCc3ccccc32)cc1C(=O)Nc1ccc2c(c1)NC(=O)C(C)O2 (centres undefined)	35*	4	21	12	71*	-17
Cc1ccc(-c2nc(CN3CCOC(Cn4cccn4)C3)cs2)o1 (centres undefined)	-6	-7	-18	-23	-31	-67
CN(C)S(=O)(=O)Oc1ccc(C(=O)Nc2ccc(F)cc2)cc1	9	2	40*	32*	20	41*
SMILES	USP10 block	USP7 block	USP17 inh	USP28 block	USP8 inh	USP30 inh
O=C(Nc1ccc(S(=O)(=O)c2cccc(C(F)(F)F)c2)cc1)c1ccc(F)cc1	13	7	-3	14	-1	41*
CC(C)c1ccc(Nc2nc3cc(S(=O)(=O)N4CCCCC4)ccc3s2)cc1	7	5	-2	0	-10	-4
O=c1[nH]c(=O)n(Cc2ccccc2)c2c1CN(CCc1ccccc1)CN2	16	4	35*	15	19	36*
COc1cc(C#N)c(NC(=NCc2ccc(F)cc2)SC)cc1OC	-1	5	53*	35*	14	48*
N#Cc1cc([N+](=O)[O-])ccc1N1CCN(c2ccc(O)cc2)CC1	11	-2	32*	24	-39	35*
Cc1ccc(C)c(NC(=O)Cn2c(-n3nc(C)cc3C)nc3c(c2=O)CCC3)c1	-3	2	10	12	11	16
CN(Cc1cc(=O)n2ccsc2n1)c1ccccc1	-2	-9	1	-9	35*	-71
Cc1cc2nc(C3CCCCN3C(=O)c3ccnn3C)ccn2n1 (centres undefined)	-2	0	-4	0	-13	0
CCOc1cc(N2CCOCC2)c(OCC)cc1NC(=O)c1cc2c(s1)CCC2	30	17	36*	13	50*	11
COc1cccc(C2C3=C(CC(c4ccc(Cl)cc4)CC3=O)Nc3ccccc3N2C(=O)CCC(=O)O)c1 (centres undefined)	6	-16	18	25	-94	23
CCc1nc(CCNC(=O)Nc2cc(Cl)cc(Cl)c2)cs1	-3	-46	8	17	1	1
Cc1cc(C(=O)Nc2cc(C)n(Cc3ccc(Cl)cc3)n2)no1	2	-5	11	72*	0	1
COc1ccc(CCn2c(-c3ccc(F)cc3)nc3c(c(=O)c4ccccc4n3C)c2=O)cc1OC	0	4	20	0	17	30
CCC(C)c1ccccc1NC(=O)CN1C(=O)c2ccccc2S1(=O)=O (centres undefined)	3	5	17	24	26	21
O=C(Cn1cnc2ccccc21)Nc1ccc(C(=O)O)cc1	-1	3	-7	-18	-6	0
CC(C)(C)c1ccc(NC(=O)c2ccc3c(c2)S(=O)(=O)N=C2CCCCCN23)cc1	-1	2	0	-5	-5	-13
Cn1ccc2ccn(CC(=O)NCc3ccc(F)cc3F)c(=O)c21	-3	-1	/	-13	-1	-13
COc1cccc(C(=O)N2CCc3nc(C(=O)N4CCCC4)sc3CC2)c1	2	-2	-7	-15	-1	-33
Cc1nc(C(=O)Nc2cccc(Cl)c2Cl)nn1-c1cc(Cl)cc(Cl)c1	3	7	71*	10	2	24
Cc1cc(C)c(NC(=O)CS(=O)(=O)c2cn(CC(=O)N3CCC(C)CC3)c3ccccc23)c(C)c1	2	2	2	7	0	13

Source: PubChem
